Source: PubChem BioAssay (NCATS)
Results filed as inconclusive are left out. Active and inactive are the calls of the source. Calls come from the whole dose curve; as a rule, active = well fitted curve in the direction sought with a large enough effect; inconclusive = small, poorly fitted or top-dose-only effect, or another doubt; inactive = no such curve, though single readings can be large; an effect the other way counts as inactive or inconclusive.

Test: qHTS for Inhibitors of Plasmodium falciparum (DD2) proliferation (AID 504314);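 note: parasite DNA measured by SYBR Green fluorescence after red cell lysis; plate controls were DMSO vehicle for no effect and artemisinin wells for full effect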
Conditions: P. falciparum Dd2 in erythrocytes, SYBR Green growth, 72 h; series mostly up to 6.11 µM; activity, negative = inhibition: at the top concentration
Outline: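 Quantitative HTS growth inhibition: SYBR Green I binding to parasite DNA after 72 h drug exposure of infected erythrocytes (0.3% parasitemia, 2.5% hematocrit). Signals normalized per plate to inhibitor and vehicle wells.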

| Compound | activity, negative = inhibition |
| --- | --- |
| COC(=O)C(C(C)=O)C(=O)C(Cc1ccccc1)NC(=O)OCc1ccccc1 (stereo unspecified) | -2.23% (inactive) |
| COC(=O)CC=C[C@@H](C)[C@@H](C=NOC[C@@H](O)COCc1ccco1)NS(=O)(=O)c1ccc(C)cc1 | -9.91% (inactive) |
| COC(=O)CC=C[C@@H](C)[C@@H](C=NOC[C@@H](O)COCc1ccco1)OC | -2.06% (inactive) |

Test: qHTS for Inhibitors of Plasmodium falciparum (GB4) proliferation (AID 504315); note: nearly all actives have a fitted effect of over 50% in size; note: potency is the fitted concentration of half-maximal effect;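 for activity change, negative = inhibition: 0% = DMSO vehicle and -100% = 0.29 µM artemisinin control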
Conditions: P. falciparum GB4 in erythrocytes, SYBR Green DNA, 72 h; series mostly up to 6.7 µM; activity change, negative = inhibition: at the top concentration
Outline: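 Erythrocytes infected with P. falciparum line (0.3% parasitemia, 2.5% hematocrit final) incubated with compounds 72 h at 37 °C, 5% CO2; SYBR Green lysis buffer added, fluorescence read next day. Normalized to 0.29 uM artemisinin and DMSO.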

| Compound | activity change, negative = inhibition | Potency |
| --- | --- | --- |
| C[C@@H]1CC[C@H]2C(=O)N(Cc3cccc([N+](=O)[O-])c3)C[C@@H](O)CN2[C@@H]1c1ccc(Br)cc1 | -5.52% (inactive) | – |
| COc1ccc2c(c1)O[C@@H](c1ccc3c(c1)OCO3)[C@H](OC(=O)Nc1ccc(C)c(Br)c1)C2=O | 2.44% (inactive) | – |
| CCN1C(=NCCCCO)NC(c2cccc(C(F)(F)F)c2)C(C(=O)OC)=C1C (stereo unspecified) | -13% (inactive) | – |
| O=C1Nc2cccc(Br)c2[C@@]12O[C@H](COc1ccccc1)CC1=CCC[C@H]12 | -12.6% (inactive) | – |
| C#CCN1C(=O)CC[C@@]23C1=NC(C(=O)OC)=C(C(=O)OC)[C@@H]2N(CC=C(C)C)c1ccccc13 | – | inactive |
| CCN1C(=O)[C@@H]2[C@H]3[C@H](O)[C@H](O)CC(=NOC[C@H]4O[C@H](c5ccccc5)C=C[C@H]4Oc4ccc(OC)cc4)[C@@H]3CC[C@H]2C1=O | -1.09% (inactive) | – |
| CCCCCCCC1=Cc2ccc(F)cc2C(C(C(C)=O)C(=O)OC)N1C(=O)OC (stereo unspecified) | -11.9% (inactive) | – |
| COC(=O)C1=C(C(=O)OC)[C@@H]2N(C)c3ccccc3[C@@]23CCC(=O)N(Cc2ccc(OC)cc2)C3=N1 | -14.2% (inactive) | – |
| COc1ccc(COC(=O)NN=C2C[C@@H](O)[C@@H](O)[C@@H]3[C@H]4C(=O)N(C[C@@H]5CCCO5)C(=O)[C@@H]4CC[C@@H]23)cc1 | 11.1% (inactive) | – |
| COC(=O)CC=C1c2ccccc2C[C@H](OC)[C@@H]1C | -4.23% (inactive) | – |
| C[C@H](O)CON1C(=O)c2ccccc2C1=O | -8.58% (inactive) | – |
| CC(C)CON=C1C[C@@H](O)[C@@H](O)[C@@H]2[C@H]3C(=O)N(Cc4ccc5c(c4)OCO5)C(=O)[C@@H]3CC[C@@H]12 | 3.41% (inactive) | – |
| O=C1[C@H]2[C@@H]3[C@@H](O)[C@H](O)CC(=NOCc4ccccc4)[C@H]3CC[C@H]2C(=O)N1C1CCCCC1 | 8% (inactive) | – |
| COc1ccc([C@]23Cc4cc(OC)c(OC)cc4[C@H](O2)C2=C(CC4(CCCCC4)OC2=O)O3)cc1 | -6.09% (inactive) | – |
| Cc1ccc2[nH]c3nc(CCCn4ccnc4-c4ccccc4)nnc3c2c1 | -6.45% (inactive) | – |
| C=CCN1c2ccccc2[C@]23CCC(=O)N(CCCOC(C)C)C2=NC(C(=O)OC)=C(C(=O)OC)[C@H]13 | -4.4% (inactive) | – |
| COC(=O)N[C@H](C[N+](=O)[O-])c1cccc(C)c1 | 8.39% (inactive) | – |

| Compound | activity change, negative = inhibition | Potency |
| --- | --- | --- |
| CC=COC(=O)N[C@@H](c1ccccc1)[C@]1(C(=O)OCC)CCCC1=O | 9.29% (inactive) | – |
| COc1cc(CCN2C(=O)NC(c3ccccc3)C(C(C)=O)=C2C)cc(OC)c1OC (stereo unspecified) | -7.68% (inactive) | – |
| C[C@@H]1C=CCC(=O)N[C@@H](c2ccccc2)[C@H](C)C=CCC(=O)N[C@@H]1c1ccccc1 | -13.3% (inactive) | – |
| COc1ccc(C=CNC(=O)c2ccc(OC)cc2)cc1 | 0.508% (inactive) | – |
| COc1ccc2c(c1)C(=O)[C@H](OC(=O)N[C@H]1CCCc3ccccc31)[C@@H](c1ccc(OC)c(Br)c1)O2 | -2.38% (inactive) | – |
| COC(=O)C1(C(=O)OC)C[C@@H]2CON=C2[C@@H]1c1ccccc1 | -6.43% (inactive) | – |
| COC(=O)[C@@H]1[C@@H](c2ccccc2)NC(=O)N(CCc2cc(OC)c(OC)c(OC)c2)[C@@H]1C | -4.48% (inactive) | – |
| C=CC[C@@H]1C=CC(ON=CC[C@@H]2C=C[C@@H](OC(C)=O)[C@@H](COC(C)=O)O2)[C@H](CO)O1 (stereo partly specified) | 2.85% (inactive) | – |
| COC(=O)C1=C(C)N(Cc2ccccc2)C(=NCCc2ccccn2)NC1c1cccc(C(F)(F)F)c1 (stereo unspecified) | – | 601 nM (active) |
| C[C@H](NC(=O)N1CCc2nc(COc3ccccc3)c3c(c2C1)CO[C@@H](C)C3)c1ccccc1 | – | inactive |
| COCC(=O)C(C(=O)OC)[C@H](CCc1ccccc1)NC(=O)OC (stereo partly specified) | 18.1% (inactive) | – |
| COc1ccc(NC(=O)N2CCc3nc(-c4ccc(OC)cc4C)c4c(c3C2)CO[C@@H](c2ccccc2)C4)cc1 | – | inactive |
| COC1=C[C@H](C(=O)N2CCCC2)[C@H](C)[C@@H](c2ccccc2)CC1=O | -14.2% (inactive) | – |
| COC(=O)C1=C(C(=O)OC)[C@@H]2N(CC=C(C)C)c3ccccc3[C@@]23CCC(=O)N(CCc2ccccn2)C3=N1 | -1.42% (inactive) | – |
| COc1ccc2c(c1)O[C@H](c1ccc3c(c1)OCO3)[C@@H](OC(=O)NCc1ccc3c(c1)OCO3)C2=O | 12.8% (inactive) | – |
| COC(=O)CC1c2ccccc2C(Cc2ccc3c(c2)OCO3)=C(C)N1C(=O)OC (stereo unspecified) | – | inactive |
